# The entries come from a sample that favours hits as a whole.
# Tg IFNy HTS: T. gondii growth inhibition under IFN-gamma; Toxoplasma gondii growth in IFN-gamma-treated host cells; active compounds read low; activity change, negative = inhibition, % (test concentration not listed); actives 3.8% (n = 69,000); AID 1259416; in the data active means activity change below about -70%, passing the limit was not always enough;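 further: host cells are HeLa cells infected with Toxoplasma gondii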
# * = called active by the depositor; i = inactive.
SMILES,Tg IFNy HTS
COc1ccc(C[C@H](NC(=O)[C@H](C)NC(=O)CN2CCOCC2)C(=O)N[C@@H](Cc2ccccc2)C(=O)[C@]2(C)CO2)cc1,-74*
CC(C)CN1C(=O)CCc2cc(NS(=O)(=O)c3ccc(F)c(Cl)c3)ccc21,-87*
CN1C(=O)c2cc(NC(=O)c3ccc4c(c3)OCO4)ccc2OC[C@H]2O[C@H](CC(=O)O)CC[C@@H]21,-11
CCOC(=O)c1cnc2ccc(C(=O)OC)cc2c1Nc1ccc(C(=O)O)cc1,-47
COc1ccccc1-c1ccc(NC(=O)c2sc(NS(C)(=O)=O)nc2C)cc1,111
CCOc1ccc(CCNC(=O)c2nc(N3CCC(C)CC3)c3ccccc3n2)cc1OCC,-98*
COc1ccc(-c2nc(-c3ccc(O)cc3)[nH]c2-c2ccc(OC)cc2)cc1,8
COc1cccc(OC)c1C(=O)N1CCN(S(=O)(=O)c2cc3c4c(c2)CCC(=O)N4CCC3)CC1,67
N[C@@H](Cc1cnc[nH]1)C(=O)NCc1ccc2sccc2c1,48
Cc1ccc2[nH]c3c(c2c1)CN(C)CC3,12
O=C(NCc1cnc2n1CCN(C(=O)c1ccsc1)C2)C1CC1,20
COc1cccc([C@H](C)n2ccnc2-c2nc[nH]c2C)c1,1
Cc1ccc(-c2ccc(S(N)(=O)=O)cc2F)c(-n2cccn2)c1,0
O=c1[nH]nc(CCc2nc3ccccc3[nH]2)n1Cc1ccccc1,0
Cc1ccc(S(=O)(=O)Nc2ccc3c(c2)C(=O)N([C@H](C)CO)C[C@H](C)[C@@H](CN(C)S(=O)(=O)c2cccs2)OCCCC[C@H](C)O3)cc1,-122*
COC(=O)[C@H]1C[C@@H](O)CCN1S(=O)(=O)c1cc(Cl)ccc1OC,-33
Cc1cccc(NC(=O)Cn2ncc3c(N4CCCCCC4)ncnc32)c1C,0
COCCN1C(=O)CCC2C1CCN2C(=O)c1ccc2[nH]ccc2c1 (configuration not stated),0
COCC(=O)N1CCC2(CC1)CC1(CCN(c3ncccn3)CC1)C(=O)N2C,5
COc1ccc(S(=O)(=O)N2CCc3nc(-c4cccc(OC)c4)sc3C2)cc1,-9
FC(F)(F)c1ccnc(NCCNc2ncccc2C(F)(F)F)n1,49
OC(CN1CCNCC1)Cn1c2ccc(Br)cc2c2cc(Br)ccc21 (configuration not stated),-74*
Cc1cc2c(cc1O)NC(=O)CC2c1nccs1 (configuration not stated),-29
Cc1ccc(-c2nc(C(=O)NC(C)C)c3n2CCCCC3)cc1,-78*
CCOC(=O)c1cc(Cl)cnc1C1CCN(Cc2cccc(OC)c2)CC1,-20
SMILES,Tg IFNy HTS
Cc1nn(-c2ccc(F)cc2)c(C)c1CNC(=O)COc1ccc2c(c1)OCO2,41
O=C(Nc1ccn(Cc2ccc(Cl)cc2Cl)n1)c1ccc(F)cc1,-97*
c1ccc(-c2nc3ccccc3nc2-c2cccc3ccccc23)cc1,27
CCCC(=O)N1CCc2c([nH]c3ccccc23)C1c1ccc(C)cc1 (configuration not stated),-49
CC(C)C(=O)NCCc1nc(NC(C)c2ccccc2)ncc1C(N)=O (configuration not stated),2
CC(=O)N1CCC(C(=O)NCc2ccccc2)(N(C(=O)c2ccc(Br)cc2)c2ccc(C)cc2)CC1,63
O=C(CC1c2ccccc2Oc2ccccc21)N1CCC(c2ccncc2)CC1,-28
CO[C@H]1CN(C)C(=O)c2ccc(NC(=O)Nc3ccccc3)cc2OC[C@H](C)N(C(=O)CC2CC2)C[C@H]1C,45
CCN1CCN(Cc2ccc(Nc3ncc(F)c(-c4cc(F)c5nc(C)n(C(C)C)c5c4)n3)nc2)CC1,-78*
CNC(=O)c1ccc(Nc2ncc(C(F)(F)F)c(NCc3nccnc3N(C)S(C)(=O)=O)n2)cc1,-85*
Fc1ccc(-c2ccc(C3[C@@H]4CN(Cc5ccccc5)C[C@H]3N4)cc2)cc1 (some centres not stated),-33
CCc1noc(-c2cc(=O)n(CC(=O)Nc3ccccc3Cl)c3ccccc23)n1,-48
Cc1ccc(C(=O)Nc2c(C(=O)NCc3cccnc3)[nH]c3ccc(C)cc23)cc1,12
Cc1nc2ncccn2c1C(=O)NCc1cnn(-c2cccc(F)c2)c1,-1
CCC1CN(CCCn2ccnc2C)CCC(=O)N1Cc1ccccc1 (configuration not stated),-3
CC(C)N1CCO[C@H]2CN(C(=O)Cc3ccsc3)CC[C@@H]2C1,-38
CC(=O)O[C@@H]1C[C@@]2(C)C(CC[C@@H]2C(C)=O)C2CCC3=CC(=O)CC[C@]3(C)C21 (some centres not stated),13
c1ccc(-c2csc3ncnc(NCc4ccccn4)c23)cc1,-74*
Cc1ccsc1[C@@H]1CCN(C(=O)Cn2[nH]c(=O)ccc2=O)C[C@H]1O,94
C/C=C/c1ccc2c(c1)[C@H]1[C@H](CCN1C(=O)c1ccc3c(c1)OCO3)[C@H](CO)N2,8
O=C1NCC2(CCCN(c3nc4ccccc4o3)CC2)O1 (configuration not stated),10
O=C(NC1CCN(Cc2ccccc2)CC1)c1ccc(I)cc1,10
CN1[C@@H]2CC[C@H]1CC(OC(=O)c1c[nH]c3ccccc13)C2 (some centres not stated),-5
COCC(=O)N1[C@H](CO)[C@H](c2ccccc2C2=CCCC2)[C@@H]1C#N,-33
C[C@@H]1CCCCO[C@@H](CN(C)Cc2ccncc2)[C@H](C)CN([C@@H](C)CO)C(=O)c2cc(NC(=O)Cc3ccccc3)ccc2O1,120
Cc1ccsc1-c1cn(C(C(=O)N(C)C)c2ccccc2)nn1 (configuration not stated),323
